Measurements reported in the supplement of paper PMC6555819.

Assays:
Experiment in all cases: PBM binding z-score (relative to random genomic background probes); higher = stronger binding; sequences stand for … in GC…GCGATTGACAGCGTAGAATGAAGG
[1] = test system: FXR:RXRa (NR concentration 270 nM, RXRa partner concentration 90 nM)
Procedure, shortened: (§1)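 For binding z-scores, the reference was random background probes on custom Agilent 4×180K protein-binding microarrays. These arrays were incubated 1 h with ligand-free nuclear receptor dimers in PBS pH 7.4, 2% milk, 0.02% Triton X-100, 1 mM DTT, 0.2 mg/mL BSA and 0.4 mg/ml salmon testes DNA. Fluorescence was scanned after antibody detection of each partner (one per run) and regression-normalized.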

[2] = test system: LXRa:RXRa (NR concentration 270 nM, RXRa partner concentration 90 nM)
Procedure, shortened: as §1

[3] = test system: LXRa homodimer (NR concentration 270 nM)
Procedure, shortened: as §1

[4] = test system: LXRb:RXRa (NR concentration 270 nM, RXRa partner concentration 90 nM)
Procedure, shortened: as §1

[5] = test system: LXRb homodimer (NR concentration 270 nM)
Procedure, shortened: as §1

[6] = test system: PPARa:RXRa (NR concentration 270 nM, RXRa partner concentration 90 nM)
Procedure, shortened: as §1

[7] = test system: PPARg:RXRa (NR concentration 180 nM, RXRa partner concentration 90 nM)
Procedure, shortened: as §1

[8] = test system: PPARg:RXRa 270nM:90nM, anti-RXR (NR concentration 270 nM, RXRa partner concentration 90 nM)
Procedure, shortened: as §1

[9] = test system: PPARg:RXRa 30nM:10nM, anti-RXR (NR concentration 30 nM, RXRa partner concentration 10 nM)
Procedure, shortened: as §1

[10] = test system: PPARg:RXRa 90nM:30nM, anti-RXR (NR concentration 90 nM, RXRa partner concentration 30 nM)
Procedure, shortened: as §1

[11] = test system: PPARg:RXRa DBDmut IVT, anti-RXR (DBD mutation: RXRa K156A/R161A, NR concentration 270 nM, RXRa partner concentration 90 nM)
Procedure, shortened: as §1

[12] = test system: PPARg:RXRa IVT, anti-PPARg (NR concentration 270 nM, RXRa partner concentration 90 nM)
Procedure, shortened: as §1

[13] = test system: PPARg DBDmut:RXRa IVT, anti-PPARg (DBD mutation: PPARg1 K132A/R137A, NR concentration 270 nM, RXRa partner concentration 90 nM)
Procedure, shortened: as §1

[14] = test system: PPARg DBDmut IVT, anti-PPARg (DBD mutation: PPARg1 K132A/R137A, NR concentration 270 nM)
Procedure, shortened: as §1

[15] = test system: PPARg homodimer (NR concentration 180 nM)
Procedure, shortened: as §1

[16] = test system: PXR:RXRa (NR concentration 270 nM, RXRa partner concentration 90 nM)
Procedure, shortened: as §1

[17] = test system: PXR homodimer (NR concentration 270 nM)
Procedure, shortened: as §1

[18] = test system: RARa:RXR (NR concentration 270 nM, RXRa partner concentration 90 nM)
Procedure, shortened: as §1

[19] = test system: RARa homodimer (NR concentration 270 nM)
Procedure, shortened: as §1

[20] = test system: RARb:RXRa (NR concentration 270 nM, RXRa partner concentration 90 nM)
Procedure, shortened: as §1

Sequence | PBM binding z-score [1] | PBM binding z-score [2] | PBM binding z-score [3] | PBM binding z-score [4] | PBM binding z-score [5] | PBM binding z-score [6] | PBM binding z-score [7] | PBM binding z-score [8] | PBM binding z-score [9] | PBM binding z-score [10] | PBM binding z-score [11] | PBM binding z-score [12] | PBM binding z-score [13] | PBM binding z-score [14] | PBM binding z-score [15] | PBM binding z-score [16] | PBM binding z-score [17] | PBM binding z-score [18] | PBM binding z-score [19] | PBM binding z-score [20]
ACTATTAGGTGACTTAGGGCAACCGATACGACGC | 0.616 | 0.424 | 0.428 | 0.142 | 0.261 | 1.27 | 1.85 | 1.34 | 0.448 | 0.872 | 4.96 | 3.9 | 1.48 | 0.993 | 0.861 | 0.146 | 0.0513 | 0.9 | 1 | 1.31
CCTCGGAGGACAACAGGTGGTCAGAGCTGCCAGA | -0.329 | -0.519 | -0.443 | -0.782 | -1.09 | -0.623 | -0.311 | -0.79 | -1.45 | -1.37 | -0.455 | -0.616 | -2.74 | -2.26 | -0.317 | -0.667 | -0.589 | -0.583 | -0.066 | 1.04
TAGCCTAGGTCATCGGGCCAGTATAGTACGCATC | 4.52 | 3.33 | 0.51 | 2.29 | 0.0366 | 3.91 | 3.13 | 3.04 | 0.482 | 2.16 | 1.44 | 3.19 | 0.181 | -0.303 | 1.03 | 1.81 | -0.265 | 2.58 | -0.0244 | 3.9
CCAGACAGGTGGGAAGGTAACTCAGCCTCGATTA | -0.208 | -0.246 | 0.289 | 0.0174 | -0.794 | 0.0187 | 0.131 | -0.544 | -0.249 | -0.529 | -0.289 | -0.383 | -0.344 | -0.717 | 0.689 | -0.359 | 0.0826 | -0.164 | 0.496 | -0.0117
CGAACTAGGTCATCCAGGACACTGAATACATTGA | 4.41 | 3.1 | 0.974 | 2.29 | 0.265 | 4.94 | 7.9 | 6.43 | 3.85 | 5.81 | 8.38 | 8.23 | 3.17 | 1.12 | 2.19 | 2.31 | 1.65 | 2.99 | 1.29 | 3.98
CCTACTGGGCCAAAAAGGTCATTGAAGCCGATAA | 3.74 | 4.35 | 2.77 | 4.22 | 0.158 | 4.79 | 3.38 | 4.24 | 1.31 | 3.47 | 3.62 | 3.97 | -0.352 | -0.851 | 3.29 | 4.73 | 3.09 | 5.39 | 1.5 | 4.06
ATACGTAGGTTAGCTGGGGTCATTCAGACTAGGC | 5.03 | 5.91 | 2.24 | 4.72 | 0.757 | 4.24 | 1.72 | 2.91 | 0.452 | 1.55 | 0.981 | 1.51 | 0.0785 | 0.0192 | 1.82 | 6.17 | 4.22 | 5.33 | 0.497 | 2.93
AGAATGAGGTTTCCAAAGATCAGGGAAACGCTTG | -0.506 | -0.535 | -0.424 | -0.463 | -0.489 | -0.139 | 0.377 | -0.265 | -0.17 | -0.215 | 0.298 | -0.0805 | 0.256 | 0.153 | -0.417 | -0.387 | -0.601 | -0.144 | -0.745 | -0.151
GCAGACAGATGAAACGCAGGTAACTCAGGGTGGC | -0.734 | -0.704 | -0.594 | -0.986 | -1.14 | -0.624 | 0.616 | -0.641 | -0.438 | -0.564 | -0.362 | -0.767 | -1.03 | -0.761 | -1.19 | -0.681 | -0.52 | -0.161 | -0.884 | -1.1
ACTACCAGGCCAAGTTTGGGTCACTCAAACAAAG | 0.642 | 0.276 | 0.197 | 1.05 | 0.0374 | 1.58 | 0.43 | 0.598 | -0.29 | 0.255 | 1.12 | 2.04 | 0.0556 | -0.292 | 0.797 | 0.921 | 0.121 | 1.45 | 0.491 | 2
AGAACGAGGGCACGCTGAGTTGATAGCCGAGTAG | 0.799 | 0.509 | -0.574 | 0.154 | -0.961 | 2.17 | 2.04 | 1.7 | -0.0721 | 0.936 | 4.46 | 4.04 | 0.489 | 0.266 | 0.0307 | 1.21 | -0.287 | 0.916 | -0.217 | 2.42
TTACCAAGGTGAGTTGAGGTCGTTGATCCAACTC | 1.28 | 2.03 | -0.25 | 1.39 | -0.831 | 2.06 | 0.352 | 0.682 | 0.292 | 0.637 | 0.767 | 1.95 | -0.517 | -0.489 | 0.402 | 4.83 | 0.689 | 2.24 | -0.309 | 1.54
CGAACGAGGGCATGAGTTGAGAGCAAATGCCGAT | 0.636 | 0.355 | -0.664 | 0.203 | -1 | 1.65 | 1.42 | 1.4 | 0.0136 | 0.958 | 3.19 | 2.16 | -0.212 | -0.733 | -0.198 | 0.363 | -0.12 | 0.437 | -0.617 | 2.05
CCTACTGGGCCAAAGTCATTGATCAGTCAAAGCA | -0.681 | -0.266 | -0.412 | -0.243 | -1.2 | 0.687 | 1.42 | 2.53 | 0.485 | 1.74 | 4.29 | 3.6 | -0.537 | -0.517 | -0.302 | -0.584 | -0.623 | -0.335 | -1.15 | 0.121
